This is an account of results in PubChem BioAssay.

Structures are written as SMILES. Inconclusive results are not listed. Active and inactive are the calls of the source.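 The calls were made as follows, unless noted: active = inhibition above the screen-wide mean plus 3 SD, about 51%; inactive = the rest.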 Peptide text beside a SMILES is read from it. * marks the point of attachment. Boc = CC(C)(C)OC(=O)*; OBn = c1ccc(CO*)cc1

A short description of experiment [1]: rapamycin-like changes in RPL19A-GFP expression – cell-based, S. cerevisiae, multiplex flow cytometry, primary screen (AID 1862; in the data active = percent of DMSO control GFP below about 86%;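 also: lower values mimic rapamycin by blocking the RPL19A rise seen in DMSO cells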). Particulars: S. cerevisiae RPL19A-GFP strain, flow cytometry fluorescence, 3 h; at 10 µM; stronger effect = lower value.
A short description of experiment [2]: TOR pathway GLN3 branch reporter MEP2-GFP changes – S. cerevisiae, multiplex flow cytometry, primary screen (AID 1867;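 active = GFP response, as percent of the DMSO control, above the screen-wide mean plus 3 SD, about 139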;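 also: median GFP channel fluorescence of barcode-gated MEP2-GFP cells measured by flow cytometry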). Particulars: S. cerevisiae MEP2-GFP strain, 3 h, at 10 µM, stronger effect = higher value, 100% means same as DMSO wells.
Experiment [3] in a line: TOR pathway RTG branch CIT2 reporter changes – S. cerevisiae, GFP fusion, multiplex flow cytometry, primary screen (AID 1870;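 active = percent response above a set limit, the screen-wide mean plus 3 SD, cut at about 130% in these data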;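 also: barcoded CIT2-GFP strain pooled with four other GFP strains with rapamycin as positive control; median GFP fluorescence per well over plate mean of DMSO wells so 100% = DMSO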). The following applies: S. cerevisiae CIT2-GFP expression, 3 h, at 10 µM, stronger effect = higher value.
Experiment [4] in a line: TOR pathway LAP4-GFP level changes – S. cerevisiae, multiplex flow cytometry, primary screen (AID 1873;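 active = GFP signal, as percent of the solvent control, above the screen mean plus 3 SD, about 149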). Particulars: S. cerevisiae LAP4-GFP expression, 3 h, at 10 µM, stronger effect = higher value.
A short description of experiment [5]: yeast AGP1-GFP level changes, GLN3 branch – cell-based, multiplex flow cytometry, S. cerevisiae, primary screen (AID 1887;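 active = GFP signal above the screen-wide mean plus 3 SD, that is over about 124.5% of the solvent control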;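 also: AGP1-GFP fusion strain of S. cerevisiae within a five-strain barcoded multiplex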). Particulars: 3 h, at 10 µM, stronger effect = higher value.
Experiment [6] is described as follows: reduced mouse 2C T cell binding to pMHC/ICAM-1 vesicles – MLPCN validation set, flow cytometry, LFA-1/ICAM-1 modulator project, pilot screen (AID 2523;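 active = response below a set limit, under 55% cells CD8-positive and vesicle-bound, and CD8 cells' 90th-percentile brightness under 279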;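 as to vesicle binding response: mean PE anti-B7-1 fluorescence of CD8+ cells relative to row control; 100% = QL9-loaded vesicles with DMSO vehicle in the same plate row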). The following applies: 2C mouse CD8+ T cells, at 7 µM, stronger effect = lower value; double positive events: measured here: CD8+/vesicle+ event percentage.
Experiment [7] addresses Integrin beta-1 (Homo sapiens) + Integrin alpha-4 (Homo sapiens) (UniProt P13612+P05556). The experiment can be described thus: alpha4beta1 integrin LIBS antibody binding reduction – U937 cells, HUTS-21 mAb, flow cytometry, validation set, VLA-4 allosteric modulator project, pilot screen (AID 2674;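 active = inhibition above 50%, about 3 SD of the validation set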;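 also: antibody binding induced by the VLA-4 ligand LDV present at three times its Kd; 0% = LDV ligand with antibody and no compound and 100% = antibody without LDV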). The following applies: HUTS-21 LIBS mAb binding, at 6.7 µM, stronger effect = higher value, binding induced by LDV ligand.

Experiment [8] can be described thus: calorie-restriction mimetic ROS inhibitors, yeast – validation compound set, pilot screen (AID 2706;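 active = superoxide response below 65% of plate, a cut near 3 SD across the whole screen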;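 also: yeast exposed to compound for one week at 30 degrees C before staining; 100% = mean of all compound wells on the same plate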). The following applies: S. cerevisiae aging, superoxide DHE fluorescence; at 10 µM, stronger effect = lower value.
The target of experiment [9] is Beta-adrenergic receptor kinase 1 (Homo sapiens) (UniProt P25098). Nature of the experiment: GRK2 binders displacing RNA aptamer, biochemical, validation, human GRK2, bead flow cytometry (AID 488806;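 active = aptamer binding inhibition above 30%, about 3 SD of noise from non-fluorescent compounds; inactive = inhibition at or below 30%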). Particulars: bead-bound GRK2, FAM-aptamer displacement, at 10 µM, stronger effect = higher value.
The target in experiment [10] is AP-2 complex subunit beta (Homo sapiens) (UniProt P63010). Nature of the experiment: beta-arrestin/AP2 interaction blockers – biochemical, validation set, GST-AP2 beads, flow cytometry, pilot screen (AID 504541;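 active = inhibition above 54%, about 3 SD of non-fluorescent compounds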;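 also: AP2 carries R879A mutation and is captured from E. coli lysate; bead-bound FITC arrestin peptide fluorescence measuring arrestin peptide binding to AP2; 0% = DMSO wells and 100% = excess unlabeled arrestin peptide control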). Particulars: FITC arrestin peptide, at 10 µM, stronger effect = higher value, AP2 beta2 appendage fragment, R879A mutant.
The nature of experiment [11]: cytosolic pH regulators acting via V-ATPase – S. cerevisiae, pHLuorin, HTS validation (AID 504600; in the data active = response above about 15%;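 also: plate controls were DMSO for no effect and reference compound for full effect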). The following applies: V-ATPase proton transport, at 10 µM, stronger effect = higher value.
The test system of experiment [12] is anti-desmoglein-3 scFv antibody binding to human DSG3. Nature of the experiment: blockers of pathogenic pemphigus antibody–desmoglein-3 binding – biochemical, validation compound set, bead-based, flow cytometry, pilot screen (AID 588368;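 active = binding below the plate cutoff, the plate median minus 3 SD, with a reading above zero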;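 also: signal is the median channel fluorescence of bead-bound GFP antibody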). The following applies: Protein G beads, DSG3-Fc, scFv-GFP binding, at 10 µM, stronger effect = lower value.
A short description of experiment [13]: Nile Red efflux blockade in pump-expressing yeast – validation compound set, multiplex, phenotypic, pilot screen (AID 588506;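 active = efflux inhibition above 0.42, the validation set average plus 4 SD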;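 also: Nile Red retained in cells so higher fluorescence means more efflux inhibition; 0 = negative control wells and 1 = enniatin B 25 µM full block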). Particulars: S. cerevisiae pump-expressing triplex, Nile Red efflux flow cytometry; at 10 µM; stronger effect = higher value; the pumps come from Candida albicans.
Experiment [14] has as its target ATP-binding cassette sub-family B member 6 (Homo sapiens) (UniProt Q9NP58). Nature of the experiment: blockers of ABCB6-driven porphyrin uptake – K562-ABCB6 cells, flow cytometry, validation set, pilot screen (AID 588550).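 Also: 0% = DMSO wells and 100% = benzethonium chloride 70 µM positive control.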 The following applies: K562-ABCB6 porphyrin accumulation, 1 h, at 10 µM, stronger effect = higher value.
The nature of experiment [15]: AML differentiation inducers, ER-HoxA9 marrow cells – cell-based, GFP/MAC1 double positive, flow cytometry, validation set, primary screen (AID 588685;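 active = differentiation response of at least 50%, scaled between solvent and reference control, from cells with both markers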;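 also: compound exposure lasts four days before antibody staining and flow analysis; 0% = DMSO wells and 100% = 5 µM fulvestrant positive control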). The following applies: stronger effect = higher value, normalized: vehicle 0, fulvestrant 100.
For experiment [16], the target named is Beta-2 adrenergic receptor (Homo sapiens) (UniProt P07550). Nature of the experiment: agonist-induced loss of surface beta2AR – cell-based, FAP fluorogen, flow cytometry, validation set, pilot screen (AID 504459;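 active = percent response above 42, roughly 3 SD of non-fluorescent test compounds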;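 also: agonist-driven loss of surface beta2AR via internalization measured by FAP dye flow cytometry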). The following applies: Am2.2-beta2AR cells, at 10 µM, stronger effect = higher value.
Beta-2 adrenergic receptor (Homo sapiens), sequence (P07550 whole entry, looked up): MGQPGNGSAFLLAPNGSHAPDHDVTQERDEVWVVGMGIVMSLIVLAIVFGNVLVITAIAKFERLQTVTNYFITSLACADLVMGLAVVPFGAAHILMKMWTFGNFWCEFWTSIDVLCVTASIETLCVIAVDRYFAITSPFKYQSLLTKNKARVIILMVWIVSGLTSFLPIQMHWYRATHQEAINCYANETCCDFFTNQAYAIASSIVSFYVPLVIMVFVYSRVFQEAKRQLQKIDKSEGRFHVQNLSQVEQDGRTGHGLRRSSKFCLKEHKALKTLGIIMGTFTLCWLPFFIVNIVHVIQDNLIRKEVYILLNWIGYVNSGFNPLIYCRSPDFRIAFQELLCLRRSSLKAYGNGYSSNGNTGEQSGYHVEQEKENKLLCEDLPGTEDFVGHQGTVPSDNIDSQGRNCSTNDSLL

AP-2 complex subunit beta (Homo sapiens), sequence (P63010 whole entry, looked up, the tested form may be a part, one chain of several): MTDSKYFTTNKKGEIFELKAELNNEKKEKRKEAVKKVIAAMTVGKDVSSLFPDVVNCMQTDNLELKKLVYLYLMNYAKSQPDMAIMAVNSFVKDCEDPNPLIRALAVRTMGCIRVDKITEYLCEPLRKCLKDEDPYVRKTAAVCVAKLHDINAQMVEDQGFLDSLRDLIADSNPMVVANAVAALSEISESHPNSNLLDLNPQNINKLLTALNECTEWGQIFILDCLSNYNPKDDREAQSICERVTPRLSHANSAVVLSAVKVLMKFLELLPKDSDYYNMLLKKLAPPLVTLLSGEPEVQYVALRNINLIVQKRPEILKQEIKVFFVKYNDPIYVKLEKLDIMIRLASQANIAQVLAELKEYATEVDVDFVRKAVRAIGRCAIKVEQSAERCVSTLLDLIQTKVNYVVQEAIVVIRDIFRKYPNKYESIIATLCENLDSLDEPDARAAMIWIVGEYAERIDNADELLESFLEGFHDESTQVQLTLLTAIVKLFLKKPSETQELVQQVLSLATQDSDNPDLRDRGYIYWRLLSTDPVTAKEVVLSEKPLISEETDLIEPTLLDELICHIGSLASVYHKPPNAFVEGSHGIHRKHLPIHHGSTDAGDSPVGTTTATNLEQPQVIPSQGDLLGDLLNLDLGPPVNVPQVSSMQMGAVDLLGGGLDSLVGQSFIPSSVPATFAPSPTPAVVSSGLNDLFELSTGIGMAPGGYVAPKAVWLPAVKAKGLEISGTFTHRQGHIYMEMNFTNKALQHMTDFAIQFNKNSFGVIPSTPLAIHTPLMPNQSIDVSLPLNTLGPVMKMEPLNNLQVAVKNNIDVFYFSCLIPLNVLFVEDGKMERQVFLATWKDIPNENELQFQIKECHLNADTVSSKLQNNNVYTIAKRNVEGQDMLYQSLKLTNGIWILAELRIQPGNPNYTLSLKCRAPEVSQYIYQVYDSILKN
Beta-adrenergic receptor kinase 1 (Homo sapiens), sequence (P25098 whole entry, looked up): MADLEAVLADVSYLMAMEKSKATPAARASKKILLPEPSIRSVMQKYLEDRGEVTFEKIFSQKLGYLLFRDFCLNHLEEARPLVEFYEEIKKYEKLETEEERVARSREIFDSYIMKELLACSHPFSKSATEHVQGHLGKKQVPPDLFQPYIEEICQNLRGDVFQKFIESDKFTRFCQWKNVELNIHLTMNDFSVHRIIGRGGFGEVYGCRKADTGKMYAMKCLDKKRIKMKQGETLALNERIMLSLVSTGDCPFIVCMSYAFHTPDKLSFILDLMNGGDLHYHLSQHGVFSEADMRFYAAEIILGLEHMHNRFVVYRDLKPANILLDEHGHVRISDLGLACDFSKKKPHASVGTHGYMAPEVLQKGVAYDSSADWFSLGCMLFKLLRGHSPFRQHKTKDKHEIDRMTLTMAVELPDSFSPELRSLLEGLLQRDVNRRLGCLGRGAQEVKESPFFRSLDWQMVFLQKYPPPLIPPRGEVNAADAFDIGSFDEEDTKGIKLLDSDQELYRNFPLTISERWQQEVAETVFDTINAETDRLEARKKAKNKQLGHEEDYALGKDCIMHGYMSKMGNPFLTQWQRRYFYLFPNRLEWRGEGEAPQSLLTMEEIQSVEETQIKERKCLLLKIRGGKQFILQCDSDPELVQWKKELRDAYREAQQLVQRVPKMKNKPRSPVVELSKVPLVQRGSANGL
Integrin beta-1 (Homo sapiens) + Integrin alpha-4 (Homo sapiens), sequence (P05556 whole entry, looked up): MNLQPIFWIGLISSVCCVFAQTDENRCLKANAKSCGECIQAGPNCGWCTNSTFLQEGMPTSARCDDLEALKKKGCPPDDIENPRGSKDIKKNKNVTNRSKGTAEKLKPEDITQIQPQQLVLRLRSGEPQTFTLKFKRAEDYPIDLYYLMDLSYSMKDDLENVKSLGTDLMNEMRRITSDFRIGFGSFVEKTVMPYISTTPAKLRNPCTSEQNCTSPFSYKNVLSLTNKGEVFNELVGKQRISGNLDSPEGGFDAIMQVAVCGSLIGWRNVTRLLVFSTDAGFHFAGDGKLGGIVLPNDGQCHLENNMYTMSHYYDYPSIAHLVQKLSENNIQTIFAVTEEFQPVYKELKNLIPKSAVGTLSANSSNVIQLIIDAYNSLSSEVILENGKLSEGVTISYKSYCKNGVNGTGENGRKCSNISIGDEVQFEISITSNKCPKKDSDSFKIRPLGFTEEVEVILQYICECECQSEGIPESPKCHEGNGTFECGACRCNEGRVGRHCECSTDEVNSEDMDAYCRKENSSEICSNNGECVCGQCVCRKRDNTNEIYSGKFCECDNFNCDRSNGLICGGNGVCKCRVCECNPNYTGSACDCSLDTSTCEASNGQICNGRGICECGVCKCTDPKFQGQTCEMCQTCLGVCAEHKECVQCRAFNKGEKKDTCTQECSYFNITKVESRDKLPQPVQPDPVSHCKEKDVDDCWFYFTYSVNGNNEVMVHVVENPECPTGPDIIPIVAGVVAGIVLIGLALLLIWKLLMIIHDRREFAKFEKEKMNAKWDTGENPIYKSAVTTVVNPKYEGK
Integrin beta-1 (Homo sapiens) + Integrin alpha-4 (Homo sapiens), sequence (P13612 whole entry, looked up): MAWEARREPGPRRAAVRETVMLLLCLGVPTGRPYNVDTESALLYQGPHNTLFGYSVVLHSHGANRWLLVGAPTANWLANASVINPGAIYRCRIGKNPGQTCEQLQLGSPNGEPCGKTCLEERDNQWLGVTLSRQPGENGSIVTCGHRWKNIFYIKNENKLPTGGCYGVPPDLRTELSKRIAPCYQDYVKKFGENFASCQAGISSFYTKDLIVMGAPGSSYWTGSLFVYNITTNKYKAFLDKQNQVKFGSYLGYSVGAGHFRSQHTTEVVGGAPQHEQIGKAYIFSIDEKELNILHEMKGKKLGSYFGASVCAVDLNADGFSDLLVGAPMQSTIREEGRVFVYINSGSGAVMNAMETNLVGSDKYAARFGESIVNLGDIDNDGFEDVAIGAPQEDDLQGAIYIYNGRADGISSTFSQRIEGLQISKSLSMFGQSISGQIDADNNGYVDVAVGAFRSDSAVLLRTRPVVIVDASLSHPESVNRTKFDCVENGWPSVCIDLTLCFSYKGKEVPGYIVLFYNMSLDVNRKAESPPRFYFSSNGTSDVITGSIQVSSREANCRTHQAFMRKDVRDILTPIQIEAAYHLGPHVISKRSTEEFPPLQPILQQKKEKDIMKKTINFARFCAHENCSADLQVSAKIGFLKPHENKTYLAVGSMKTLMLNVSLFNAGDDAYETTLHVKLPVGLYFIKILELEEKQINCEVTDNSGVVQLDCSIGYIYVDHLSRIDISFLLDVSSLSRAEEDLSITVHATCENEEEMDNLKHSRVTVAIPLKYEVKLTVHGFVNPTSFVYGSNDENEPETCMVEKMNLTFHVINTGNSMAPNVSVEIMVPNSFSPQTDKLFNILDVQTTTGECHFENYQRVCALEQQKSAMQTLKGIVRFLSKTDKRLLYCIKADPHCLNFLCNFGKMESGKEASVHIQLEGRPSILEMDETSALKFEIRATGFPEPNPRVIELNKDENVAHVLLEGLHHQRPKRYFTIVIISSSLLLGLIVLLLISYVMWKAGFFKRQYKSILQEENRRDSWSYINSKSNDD
ATP-binding cassette sub-family B member 6 (Homo sapiens), sequence (Q9NP58 whole entry, looked up): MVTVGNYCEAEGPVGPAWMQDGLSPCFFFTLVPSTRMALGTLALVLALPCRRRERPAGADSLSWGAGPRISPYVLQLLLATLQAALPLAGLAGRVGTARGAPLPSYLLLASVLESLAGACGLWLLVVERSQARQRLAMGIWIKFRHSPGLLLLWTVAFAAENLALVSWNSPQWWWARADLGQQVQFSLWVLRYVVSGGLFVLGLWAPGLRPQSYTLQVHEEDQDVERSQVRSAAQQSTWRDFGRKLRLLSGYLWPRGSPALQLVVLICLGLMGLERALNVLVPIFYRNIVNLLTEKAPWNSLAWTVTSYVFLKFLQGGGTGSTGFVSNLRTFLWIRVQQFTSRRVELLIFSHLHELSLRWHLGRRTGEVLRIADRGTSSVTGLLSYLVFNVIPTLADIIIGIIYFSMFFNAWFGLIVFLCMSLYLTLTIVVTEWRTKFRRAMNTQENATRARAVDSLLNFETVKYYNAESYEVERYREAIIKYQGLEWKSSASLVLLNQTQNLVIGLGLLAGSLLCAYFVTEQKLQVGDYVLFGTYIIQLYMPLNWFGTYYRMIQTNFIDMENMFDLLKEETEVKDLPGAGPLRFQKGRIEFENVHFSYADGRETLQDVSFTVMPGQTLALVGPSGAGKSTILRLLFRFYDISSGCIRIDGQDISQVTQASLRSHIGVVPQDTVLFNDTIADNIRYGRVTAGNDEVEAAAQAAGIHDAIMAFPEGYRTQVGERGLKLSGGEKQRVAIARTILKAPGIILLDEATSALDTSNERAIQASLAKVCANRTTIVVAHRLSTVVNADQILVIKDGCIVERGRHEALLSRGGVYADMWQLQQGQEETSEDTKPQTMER

As to `COc1ccc([C@@H]2Sc3ccccc3N(CCN(C)C)C(=O)[C@@H]2OC(C)=O)cc1`, the percent of DMSO control GFP in experiment [1] is 104% (inactive). The GFP response vs DMSO in experiment [2] was 102% (inactive); in experiment [4], 93.3% (inactive). For the same compound, the percent response of DMSO control in experiment [3] was 105% (inactive). Besides, the GFP response, % of DMSO in experiment [5] is 101% (inactive). Also, the double positive events in experiment [6] turned out to be 62.9%. Also, the vesicle binding response in experiment [6] was 200% (inactive). For the same compound, the inhibition is -0.24% (inactive) in experiment [7], 5.2% (inactive) in experiment [10] and -227% (inactive) in experiment [14]. Also, the superoxide response (% of plate) in experiment [8] is 101% (inactive). For the same compound, the aptamer binding inhibition in [9] was -1% (inactive). For the same compound, the response in experiment [11] was -4.23% (inactive). For the same compound, the binding (% of control) in experiment [12] is 99.1% (inactive). Also, the efflux inhibition (fraction of control) in experiment [13] is 0.03 (inactive). Further, in experiment [15], the differentiation response is -8.27% (inactive).
`CCC1(c2ccccc2)C(=O)NCNC1=O`: in experiment [1], the percent of DMSO control GFP is 102% (inactive). Moreover, the GFP response vs DMSO was 94.1% (inactive) in [2] and 87.4% (inactive) in experiment [4]. Further, the percent response of DMSO control in experiment [3] is 95.4% (inactive). Moreover, the GFP response, % of DMSO in experiment [5] was 92.6% (inactive). The double positive events in experiment [6] turned out to be 61.9%. For the same compound, the vesicle binding response in [6] is 285% (inactive). Besides, the inhibition in experiment [7] was 5.77% (inactive); in experiment [10], 13.7% (inactive); in experiment [14] it was -12% (inactive). Further, the aptamer binding inhibition in experiment [9] is 2% (inactive). The results for the response in experiment [16] and in experiment [11] were 7.83% (inactive) and 1.33% (inactive), respectively. The binding (% of control) in [12] was 101% (inactive). Moreover, the efflux inhibition (fraction of control) in [13] was 0.77 (active). Further, the differentiation response in [15] was 13.9% (inactive).
With `CCOc1ccccc1OCCOc1ccc(F)cc1`, the percent of DMSO control GFP in [1] is 101% (inactive). Besides, the GFP response vs DMSO in experiment [2] was 98.3% (inactive); in experiment [4], 88.1% (inactive). Moreover, the percent response of DMSO control in [3] was 100% (inactive). Also, in experiment [5], the GFP response, % of DMSO is 91.1% (inactive). The compound also yielded a double positive events in [6] of 63.4%. Further, the vesicle binding response in experiment [6] is 193% (inactive). The results for the inhibition in [7], in [10] and in experiment [14] were -30.5% (inactive), 0.71% (inactive) and 1% (inactive), respectively. Also, in experiment [9], the aptamer binding inhibition is 0% (inactive). Moreover, the response in experiment [16] is 7.79% (inactive); in [11] it was -0.31% (inactive). The binding (% of control) in [12] was 104% (inactive). For the same compound, the efflux inhibition (fraction of control) in [13] is 0.24 (inactive). The differentiation response in experiment [15] was 12% (inactive).
For the compound `CC(C)CC(NC(=O)C(NC(=O)OC(C)(C)C)C(C)C)C(=O)NC(CCC(=O)OCc1ccccc1)C(N)=O` (stereo not drawn) (Boc-Val-Leu-Glu(OBn)-NH2; configuration not given here), the percent of DMSO control GFP in experiment [1] is 99.6% (inactive). Also, the GFP response vs DMSO in experiment [2] was 98.9% (inactive); in experiment [4] it was 84.3% (inactive). For the same compound, in [3], the percent response of DMSO control is 95.9% (inactive). In addition, the GFP response, % of DMSO in experiment [5] is 93.1% (inactive). The same compound had a double positive events in [6] of 65%. Besides, the vesicle binding response in experiment [6] is 186% (inactive). The inhibition was 3.49% (inactive) in experiment [7], 2.78% (inactive) in [10] and 11% (inactive) in [14]. Further, the superoxide response (% of plate) in [8] is 94.3% (inactive). Besides, in experiment [9], the aptamer binding inhibition was 0% (inactive). The response in experiment [11] was -7.35% (inactive). Further, the binding (% of control) in experiment [12] is 101% (inactive). Also, the efflux inhibition (fraction of control) in experiment [13] was 0.41 (inactive). Moreover, in [15], the differentiation response was 22.4% (inactive).
Take `O=C(Nc1ccc(Oc2c(F)c(F)c(F)c(F)c2F)cc1)OC1CCN2Cc3ccccc3N=C12` (centres undefined): the percent of DMSO control GFP in [1] is 107% (inactive). Besides, the values for the GFP response vs DMSO in experiment [2] and in [4] were 105% (inactive) and 98.4% (inactive), respectively. For the same compound, the percent response of DMSO control in experiment [3] is 97.9% (inactive). For the same compound, the GFP response, % of DMSO in [5] was 96.4% (inactive). In experiment [6], this compound registered a double positive events of 53.8%. For the same compound, in [6], the vesicle binding response was 123% (inactive). Further, the inhibition is -184% (inactive) in experiment [7] and 1% (inactive) in experiment [14]. Moreover, the superoxide response (% of plate) in [8] was 85.7% (inactive). Also, in [9], the aptamer binding inhibition was 0% (inactive). The response in experiment [11] was -2.8% (inactive). Besides, the binding (% of control) in experiment [12] was 98.8% (inactive). The efflux inhibition (fraction of control) in [13] was 1.47 (active). Also, in experiment [15], the differentiation response was 70.8% (active).
